Screening data: PubChem, several laboratories
An excerpt weighted towards active compounds, which were near 2.1% of everything screened.
PLAP activator: activators of human placental alkaline phosphatase | P05187 | purified PLAP enzyme, luminescent substrate read-out; active compounds read high | activation fold at 20 µM | actives 1.2% (n = 96,000) | AID 696; in the data active = activation fold above about 2
Target sequence (P05187 whole entry, looked up): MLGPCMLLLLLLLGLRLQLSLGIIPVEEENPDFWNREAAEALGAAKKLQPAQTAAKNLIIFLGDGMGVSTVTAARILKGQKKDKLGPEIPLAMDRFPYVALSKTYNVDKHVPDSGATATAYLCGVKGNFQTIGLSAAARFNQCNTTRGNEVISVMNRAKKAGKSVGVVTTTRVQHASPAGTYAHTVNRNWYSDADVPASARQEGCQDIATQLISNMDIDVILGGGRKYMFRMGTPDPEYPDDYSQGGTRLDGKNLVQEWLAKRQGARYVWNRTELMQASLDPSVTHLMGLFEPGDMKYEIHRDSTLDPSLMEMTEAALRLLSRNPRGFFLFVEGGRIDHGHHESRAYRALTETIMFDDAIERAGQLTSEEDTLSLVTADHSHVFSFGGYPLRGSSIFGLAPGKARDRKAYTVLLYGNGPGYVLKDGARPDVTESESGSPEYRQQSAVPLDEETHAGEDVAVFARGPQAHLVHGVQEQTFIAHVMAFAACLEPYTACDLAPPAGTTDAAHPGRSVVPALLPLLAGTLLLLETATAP
TNAP act DEA: human TNAP activation, intermediate phosphate acceptor; activation factor at 20 µM; P05186; AID 813; purified TNAP, CDP-star luminescence, 100 mM DEA, 30 min; active compounds read high; scale: 0 levamisole-inhibited, 1 vehicle-only enzyme; 64,000 tested, under 10 active;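 active = activation factor of at least 2 at 20 µM, relative to controls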
IL1B cytotox: toxic to HUVEC cells under IL-1B stimulation. HUVEC cell count loss, Hoechst imaging, IL-1B stimulated. cell count reduction, % at 2 µM. actives 0.41% (n = 94,000). AID 845;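 active = cell count reduction more than 3 SD above the screen-wide mean, cut at about 70% in these data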
NFkB transloc pot: enhances IL-1B driven NFkB nuclear translocation. HUVEC IL-1B NFkB p65 nuclear translocation imaging. activation, % at 2 µM. actives 0.3% (n = 94,000);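 active = activation above 40%, about the mean plus 3 SD, also judged a hit on visual image review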;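 note: percent activation is computed from the nuclear over cytoplasmic p65 intensity ratio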
IL1B NFkB inh: blocks IL-1B driven NFkB nuclear translocation in HUVEC cells. HUVEC IL-1B NFkB p65 nuclear translocation imaging. inhibition, % at 2 µM. actives 0.43% (n = 94,000). AID 796;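 active = inhibition above about 30% together with a positive call from visual inspection of the well image, limit read from the data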;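 note: nuclear over cytoplasmic p65 intensity ratio measured by imaging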
A number is an active result.

`CCOC(=O)C(CC)Sc1nc2c(c(=O)[nH]c(=O)n2C)n1CCc1ccccc1` (configuration not stated) gave PLAP activator 2.8, TNAP act DEA inactive, IL1B cytotox inactive, NFkB transloc pot inactive and IL1B NFkB inh inactive.
Screening CCCCn1ccnc1C(=O)c1cc(S(=O)(=O)N2CCOCC2)ccc1C returned PLAP activator inactive, IL1B cytotox inactive, NFkB transloc pot inactive and IL1B NFkB inh 54.8.
Cc1scc(C(=O)NNC(=S)NCC2CCCO2)c1C (configuration not stated) was read as PLAP activator 2.2, IL1B cytotox inactive, NFkB transloc pot inactive and IL1B NFkB inh inactive.
`CCn1c(CNc2nc3ccccc3n2C(C)C)nc2ccccc21` gave IL1B cytotox inactive, NFkB transloc pot inactive and IL1B NFkB inh 62.
Screening COc1ccc(-c2nnc3sc(C4CCCCC4)nn23)cc1OC returned PLAP activator 2.1, TNAP act DEA inactive, IL1B cytotox inactive, NFkB transloc pot inactive and IL1B NFkB inh inactive.
`CCc1cc2cc(C(=O)Nc3ccc(C)cc3)sc2s1` gave IL1B cytotox inactive, NFkB transloc pot inactive and IL1B NFkB inh inactive.
Cc1cccc(S(=O)(=O)Nc2ccc(C)c3c2OC(C)(C)C3)c1 was read as PLAP activator inactive, IL1B cytotox inactive, NFkB transloc pot inactive and IL1B NFkB inh inactive.
Screening O=C(Nc1nc2ccccc2[nH]1)C1CC(=O)N(c2ccc3c(c2)OCCO3)C1 (configuration not stated) returned PLAP activator 2.9, TNAP act DEA inactive, IL1B cytotox inactive, NFkB transloc pot inactive and IL1B NFkB inh inactive.
`O=C1N=C2SCCN2/C1=C\c1ccccc1Cl` gave PLAP activator inactive, IL1B cytotox inactive, NFkB transloc pot inactive and IL1B NFkB inh inactive.
Cc1ccc2c(C)nc(Nc3nc(CSc4nnnn4-c4ccccc4)cc(=O)[nH]3)nc2c1 was read as PLAP activator 2.2 and TNAP act DEA inactive.
CC(=O)C1=NN(c2ccccc2)C2(S1)S/C(=C\c1ccccc1)C(=O)N2c1ccccc1 (configuration not stated) was read as PLAP activator inactive, IL1B cytotox inactive, NFkB transloc pot inactive and IL1B NFkB inh inactive.
`COC(=O)c1ccc(CSc2nc3ccc(C)cc3[nH]2)o1` gave PLAP activator 2.2, IL1B cytotox inactive, NFkB transloc pot inactive and IL1B NFkB inh inactive.
CCN(CC)C(=O)CSc1nnc(-c2ccccc2)n1N was read as PLAP activator inactive, TNAP act DEA inactive, IL1B cytotox inactive, NFkB transloc pot inactive and IL1B NFkB inh inactive.
`Cc1cccc(C)c1NC(=O)NC1(C(=O)NCCCN2CCOCC2)CCCCC1` gave IL1B cytotox inactive, NFkB transloc pot inactive and IL1B NFkB inh inactive.
Screening O=C(NCC1OCCc2ccccc21)c1ccco1 (configuration not stated) returned PLAP activator inactive, TNAP act DEA inactive, IL1B cytotox inactive, NFkB transloc pot 53.3 and IL1B NFkB inh inactive.
For COc1ccc(OCCCC(=O)Nc2cc([N+](=O)[O-])ccc2C)cc1 the results were PLAP activator inactive, IL1B cytotox inactive, NFkB transloc pot inactive and IL1B NFkB inh inactive.
For c1coc(Cn2c(SCc3nc4ccccc4[nH]3)nnc2-c2cnccn2)c1 the results were PLAP activator 2.2, TNAP act DEA inactive, IL1B cytotox inactive, NFkB transloc pot inactive and IL1B NFkB inh inactive.
For CC1=NN(C(=O)c2cccc(Cn3nc(C)c([N+](=O)[O-])c3C)c2)C(O)(C(F)(F)F)C1 (configuration not stated) the results were PLAP activator 2.1, IL1B cytotox inactive, NFkB transloc pot inactive and IL1B NFkB inh inactive.
Screening c1ccc(-c2nnc(SCc3nc4ccccc4[nH]3)n2Cc2ccco2)nc1 returned PLAP activator 2.6, TNAP act DEA inactive, IL1B cytotox inactive, NFkB transloc pot inactive and IL1B NFkB inh inactive.
COC(=O)c1c(C(=O)OC)c2ccncn2c1Cl was read as PLAP activator 2.4, TNAP act DEA inactive, IL1B cytotox inactive, NFkB transloc pot inactive and IL1B NFkB inh inactive.
Cc1cc(C)nc(Nc2n[nH]c(-c3ccc(N)cc3)n2)n1 was read as PLAP activator 2.4, IL1B cytotox inactive, NFkB transloc pot inactive and IL1B NFkB inh inactive.
For Cc1ccc(S(=O)(=O)N2CCOCC2)cc1C(=O)O the results were PLAP activator inactive and TNAP act DEA inactive.
Screening CC(=O)NC(C)c1nc2ccccc2n1C(C)C (configuration not stated) returned PLAP activator inactive, TNAP act DEA inactive, IL1B cytotox inactive, NFkB transloc pot inactive and IL1B NFkB inh inactive.
Cc1ccc2[nH]c3c(=O)n(Cc4ccncc4)cnc3c2c1 was read as PLAP activator inactive, IL1B cytotox inactive, NFkB transloc pot inactive and IL1B NFkB inh inactive.
`O=C(Cc1cccs1)N1CCCC(c2nc3c(nnn3Cc3cccc(Cl)c3)c(=O)[nH]2)C1` (configuration not stated) gave PLAP activator inactive, TNAP act DEA inactive, IL1B cytotox inactive, NFkB transloc pot inactive and IL1B NFkB inh inactive.
`Cc1ccc(-c2ccc(/C=N\NC(=O)C3C(=O)NCC3c3ccccc3)o2)cc1Cl` (configuration not stated) gave PLAP activator 2.1, IL1B cytotox inactive, NFkB transloc pot inactive and IL1B NFkB inh inactive.
For O=C(NC1CC1)c1c[nH]c2ccc(S(=O)(=O)Nc3cccc(C(F)(F)F)c3)cc2c1=O the results were PLAP activator inactive, TNAP act DEA inactive, IL1B cytotox 90.9, NFkB transloc pot inactive and IL1B NFkB inh inactive.
Screening Oc1ccc(-n2cnnn2)cc1 returned PLAP activator inactive, IL1B cytotox 88.6, NFkB transloc pot inactive and IL1B NFkB inh inactive.
Screening CCS(=O)(=O)N1CCC(C(=O)NCc2ccc(F)cc2Cl)CC1 returned PLAP activator inactive, TNAP act DEA inactive, IL1B cytotox inactive, NFkB transloc pot inactive and IL1B NFkB inh inactive.
For S=c1[nH]c2ccc(Cl)cc2[nH]1 the results were TNAP act DEA inactive, IL1B cytotox inactive, NFkB transloc pot inactive and IL1B NFkB inh inactive.
`O=C(O)CC1Sc2ccccc2NC1=O` (configuration not stated) gave PLAP activator inactive and TNAP act DEA inactive.
For COc1cccc(NC2=NC3(CCCCC3)N=C(N)N2)c1 the results were PLAP activator 2.8, TNAP act DEA inactive, IL1B cytotox inactive, NFkB transloc pot inactive and IL1B NFkB inh inactive.
NC1=NC2(CCC(c3ccccc3)CC2)n2c(nc3ccccc32)N1 (configuration not stated) was read as PLAP activator 2.8, TNAP act DEA inactive, IL1B cytotox inactive, NFkB transloc pot inactive and IL1B NFkB inh inactive.
Screening COc1ccc2nc(NC(=O)CN(C)S(=O)(=O)c3cccs3)sc2c1 returned PLAP activator inactive, IL1B cytotox inactive, NFkB transloc pot inactive and IL1B NFkB inh inactive.
CCCCNS(=O)(=O)c1ccc(OC)c(C)c1 was read as IL1B cytotox inactive, NFkB transloc pot inactive and IL1B NFkB inh inactive.
Screening Cc1ccccc1C(=O)NC(=S)NCC1CCCO1 (configuration not stated) returned PLAP activator inactive, IL1B cytotox inactive, NFkB transloc pot inactive and IL1B NFkB inh inactive.
`Cc1ccc(N2CC(C(=O)NCc3cccs3)CC2=O)cc1C` (configuration not stated) gave IL1B cytotox inactive, NFkB transloc pot inactive and IL1B NFkB inh inactive.
